Results taken from PubChem BioAssay AID743331 (Broad Institute, 2014).
Unmarked numbers belong to inactive results.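 The calls were made as follows: active = falling cell viability signal whose fitted half-effect concentration is at most twice the highest valid tested dose; inconclusive = flat curve with 30 to 70 percent loss, or poor fit; inactive = the rest.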

Experiment: HepG2 viability loss, ATP readout – cell-based, plate reader, dry powder, set 8, cytotoxicity control, dose response (AID 743331)
Conditions: CellTiter-Glo ATP luminescence, 72 h; series mostly up to 15 µM; activity change, negative = cytotoxicity: at the top concentration

| SMILES | activity change, negative = cytotoxicity |
| --- | --- |
| COc1cccc2sc(NC(=O)c3cc(S(=O)(=O)N(C)C)ccc3N3CCCC3)nc12 | 7.99% |
| COc1ccc2sc(NC(=O)c3cc(S(=O)(=O)N(C)C)ccc3N3CCCC3)nc2c1 | 36.4% |
| Cc1csc(NC(=O)c2cc(S(=O)(=O)N(C)C)ccc2N2CCCC2)n1 | -5.77% |
| Cc1cnc(NC(=O)c2cc(S(=O)(=O)N3CCCC3)ccc2N2CCCC2)s1 | 2.46% |
| CN(C)CCCN(Cc1cc2ccccc2[nH]c1=O)C(=O)NCc1ccccc1 | -1.32% |
| CN(C)S(=O)(=O)c1ccc(N2CCCC2)c(C(=O)Nc2nc3ccccc3s2)c1 | -6.07% |
| CN(C)S(=O)(=O)c1ccc(N2CCCC2)c(C(=O)Nc2cccc(F)c2)c1 | -9.24% |
| Cc1cnc(NC(=O)c2cc(S(=O)(=O)N(C)C)ccc2N2CCC2)s1 | -4.57% |
| Cc1cnc(NC(=O)c2cc(S(=O)(=O)N(C)C)ccc2N(C)C)s1 | 1.98% |
| Cc1cnc(NC(=O)c2cc(S(=O)(=O)N3CCOCC3)ccc2N2CCCC2)s1 | -0.67% |
| Cc1cnc(NC(=O)c2cc(S(=O)(=O)N(C)C)ccc2N2CCCC2)s1 | -14.3% |
| CN(C)S(=O)(=O)c1ccc(N2CCCC2)c(C(=O)Nc2nccs2)c1 | -1.58% |
| Cc1cnc(NC(=O)c2cc(S(=O)(=O)N3CCCCC3)ccc2N2CCCC2)s1 | 1.41% |
| Cc1ccc(NC(=O)c2cc(S(=O)(=O)N(C)C)ccc2N2CCCC2)cc1 | -1.89% |
| COc1ccc2nc(NC(=O)c3cc(S(=O)(=O)N(C)C)ccc3N3CCCC3)sc2c1 | -6.47% |
| CN(C)S(=O)(=O)c1ccc(N2CCCC2)c(C(=O)Nc2ccccc2)c1 | 2.08% |
| CN(C)CCCN(Cc1cc2ccccc2[nH]c1=O)C(=O)Nc1ccccc1 | -8.85% |
| CCN(CC)c1ccc(S(=O)(=O)N(C)C)cc1C(=O)Nc1ncc(C)s1 | -2.29% |
| Cc1cnc(NC(=O)c2cc(S(=O)(=O)N(C)C)ccc2C2CCCC2)s1 | 1.69% |
